HTT ATP protect – Huntington cell model cytoprotection by ATP luminescence | PC12 HTT-Q103 induced, cytoprotection, ATP luminescence, 40 h | Potency, µM (highest dose often 56.4 µM), for inactives: cytoprotection (ATP increase), most hits filed as activators | 230,000 tested, 0.14% active | AID 1471; also: potency is read from the fitted curve at half-maximal effect; % of control where 0% means no effect; nearly all actives have a fitted effect of over 45% in size
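Huntington model: PC12 line, ecdysone-inducible HTTQ103 exon1–GFP, tebufenozide 100 nM. Test articles in a dose series. Endpoint luminescence from cellular ATP.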
HPGD inh – blocks human HPGD enzyme activity; purified HPGD, NADH fluorescence kinetic, PGE2 substrate; AID 894; Potency, µM, for inactives: at the highest dose activity change, negative = inhibition, hits mostly inhibitors; P15428; 150,000 tested, 4.3% active; active = well fitted inhibition curve with a large enough effect, not every such curve was filed as active; inconclusive = small, poorly fitted or top-dose-only effect, or another doubt; inactive = no such curve, though single readings can be large or run the other way; also: potency is read from the fitted curve at half-maximal effect; % is scaled to controls: 0 for no effect and ±100 for the full control effect
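20 nM HPGD preincubated 15 min at room temperature with compound in 50 mM Tris-HCl pH 8, 0.01% Tween 20. Started with 1 mM NAD+ and 30 uM prostaglandin E2; NADH fluorescence (360/450 nm) read 5 times over 30-s intervals, last minus first.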
ALDH1A1 block – blocks purified human ALDH1A1 activity; P00352; Purified ALDH1A1, NADH fluorescence, propionaldehyde substrate; Potency, µM (titrated, usually from 75.3 µM), without a hit: at the highest dose activity, negative = inhibition, most hits filed as inhibitors; 220,000 tested, 7.3% active; active = well fitted inhibition curve with a large enough effect, not every such curve was filed as active; inconclusive = small, poorly fitted or top-dose-only effect, or another doubt; inactive = no such curve, though single readings can be large or run the other way;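 also: potency is read from the fitted curve at half-maximal effect; plate controls were no enzyme wells and a reference inhibitor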
HttQ103 aggreg – mutant huntingtin aggregation inhibition | Potency, µM (series often up to 46.1 µM), for the others: at the highest dose activity change, negative = inhibition, actives largely listed as inhibitors | 220,000 tested, 1.1% active | PC12 HttQ103-GFP aggregates, Acumen cytometry, 40 h; also: potency is read from the fitted curve at half-maximal effect; % is scaled to controls: 0 for no effect and ±100 for the full control effect; nearly all actives have a fitted effect of over 60% in size
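Aggregates are detected as GFP objects 1–25 µm with signal 6 STDEV over background in lysates of induced PC12 cells. These carry Huntingtin exon 1 with 103 glutamines fused to GFP under an ecdysone promoter; compounds titrated.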
CBFb RUNX1 block – CBF-beta/RUNX1 interaction disruption; Q01196+Q13951; AlphaScreen CBFb-His/RUNX1-biotin binding, biochemical; Potency, µM (top dose mostly 59.8 µM), for the others: top-dose activity, negative = inhibition, most hits filed as inhibitors; 230,000 tested, under 10 active; also: % of control where 0% means no effect
Target sequence (Q01196 whole entry, looked up): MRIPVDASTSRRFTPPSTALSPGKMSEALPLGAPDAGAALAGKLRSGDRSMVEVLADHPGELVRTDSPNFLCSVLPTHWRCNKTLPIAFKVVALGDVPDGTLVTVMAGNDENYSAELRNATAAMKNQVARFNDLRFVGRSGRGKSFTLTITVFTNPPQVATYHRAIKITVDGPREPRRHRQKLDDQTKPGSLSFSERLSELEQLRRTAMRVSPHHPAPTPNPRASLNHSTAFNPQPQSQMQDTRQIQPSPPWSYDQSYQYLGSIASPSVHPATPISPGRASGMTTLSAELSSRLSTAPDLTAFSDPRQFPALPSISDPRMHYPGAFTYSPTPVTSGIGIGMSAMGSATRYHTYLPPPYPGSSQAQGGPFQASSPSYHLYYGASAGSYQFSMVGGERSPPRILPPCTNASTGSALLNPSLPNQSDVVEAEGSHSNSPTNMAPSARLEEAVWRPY
Target sequence (Q13951 whole entry, looked up): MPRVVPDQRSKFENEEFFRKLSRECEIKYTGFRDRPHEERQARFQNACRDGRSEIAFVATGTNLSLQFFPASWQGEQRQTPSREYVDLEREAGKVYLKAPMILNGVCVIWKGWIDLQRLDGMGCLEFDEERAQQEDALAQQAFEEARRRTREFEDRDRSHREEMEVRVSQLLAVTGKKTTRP
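Room-temperature protein-protein interaction test with 30 nM each of His-tagged CBF-beta and biotinylated RUNX1, 15 min with compound, then 90 min with nickel plus streptavidin beads. Signal read in AlphaScreen mode.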
PNC assembly inh – perinucleolar compartment assembly inhibition. PC3M PTB-GFP, PNC prevalence imaging, 16 h; stronger effect = lower value. activity change (PNC), negative = inhibition, % at 10 µM. 140,000 tested, 3.1% active;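 active = readout at or below -70, meaning at least 70% loss of cells showing the perinucleolar compartment, a nuclear body marking cancer cells; inconclusive = readout between -30 and a set limit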;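 also: plate controls were DMSO wells for no effect and camptothecin positive control wells for full effect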
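Read-out is percentage of cells bearing a perinucleolar compartment, from automated 20x imaging of fixed, Hoechst-stained PC3M PTB-GFP cells. Cells were seeded 4 h, then exposed 16 h to compound (23 nl of library stock) in duplicate plates.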
* hit, by the source's call; ? = inconclusive; / = no result shown; ! = not active in a repeat; [ ] = remark or other dose. A selection: hits, their analogues and other compounds. The true share with any hit is near 11%. Unless noted, calls follow the shape of the dose curve; as a rule, active = well fitted curve in the direction sought with a large enough effect; inconclusive = small, poorly fitted or top-dose-only effect, or another doubt; inactive = no such curve, though single readings can be large; an effect the other way counts as inactive or inconclusive.

SMILES	HTT ATP protect	HPGD inh	ALDH1A1 block	HttQ103 aggreg	CBFb RUNX1 block	PNC assembly inh
CC(=O)c1ccc(NC(=O)C(=O)c2cn(CC(=O)N3CCCCC3)c3ccccc23)cc1	20%[10 µM]	-9%	7%	-11%	0%	34
O=C1C=CC(=O)C(C2=C3C(=O)N(CCc4ccccc4)CC(=O)N3CCC2)=C1	/	1.6µM*	2.2µM*	7.1µM*	-22%	49
COc1ccc(S(=O)(=O)Nc2ccccn2)c(C)c1C	0%	-8%	25µM*	8%	4%	?
C/C(=N/NC(=O)c1ccco1)c1cccc(NC(=O)c2ccc(C)s2)c1	/	0%	-8%	-3%	-3%	?
CSc1ccc(C(=O)C2CCCN(C(=O)c3csc(C(C)=O)c3)C2)cc1 (configuration not stated)	5%[10 µM]	/	2µM*	19%[9.22 µM]	5%	/
Cn1c(C(=O)NC2CCCCC2)cc2sccc21	-41%	/	0%	7%	-1%	?
CSC1=NSC2=NC(=O)/C(=C\c3coc4ccccc4c3=O)C(=N)N12	3%[10 µM]	32µM*	?	16%	6%	?
CC1(C)CC(=O)C(C=Nc2cccc(/N=C/C3=C(O)CC(C)(C)CC3=O)n2)=C(O)C1	4%	-19%	3.5µM*	0%	1%	24
COc1ccc(C(=O)CN2Cc3ccccc3C2=N)cc1	-10%[10 µM]	/	/	-3%[9.22 µM]	3%	/
CC1(C)CC(=O)C(CC(=O)Nc2ccc(S(N)(=O)=O)cc2)=C(O)C1	-15%[10 µM]	-13%	?	5%	3%	-90*
COCCNC(=S)NN=C1CCCCCC1	-42%	/	?	7%	-3%	/
COCCn1c(=O)c(-c2ccc(Cl)cc2)nc2cnc(Oc3ccccc3)nc21	-58%	?	?	/	/	/
Cc1noc(C)c1C(=O)N1CCCc2ccccc21	-8%	-26%	25µM*	26%	0%	26
CCC(N)(C(=O)O)c1ccc(C(=O)O)cc1 (configuration not stated)	-35%	/	2%	/	-12%	/
CCc1ccc(OCCCC(=O)Nc2ccc(S(N)(=O)=O)cc2)cc1	15%[10 µM]	/	-14%	8%[9.22 µM]	-7%	/
C[C@H](Oc1ccc(Oc2cnc3ccc(Cl)cc3n2)cc1)C(=O)O	3%[10 µM]	-10%	-2%[13.5 µM]	/	/	/
CC(C)CCn1c(Oc2ccc(Cl)cc2)nc2c1c(=O)n(C)c(=O)n2C	14%	-8%	7.9µM*	-17%	7%	38
Cc1cc(C)n2nc(SCc3nnc(SCc4ccccc4Cl)s3)nc2n1	14%[10 µM]	28µM*	8%	-23%	-6%	?
O=C1c2ccccc2C(=O)N1CCCCN(C(=O)c1cc2ccccc2oc1=O)c1ccc(Cl)cc1	-2%[10 µM]	-11%	7.9µM*	11%	-2%	28
CCC1=C2CC[C@H]3C(=O)N(CC)C(=O)[C@H]3[C@H]2[C@@]2(Cc3ccccc3)C(=O)N(CC3CC3)C(=O)N2C1=O	-23%	-9%	0%	/	-6%	/
Cc1cc(O)c(C2=Nc3ccccc3SC(c3ccc(Cl)cc3)C2)c(=O)o1 (configuration not stated)	-5%[10 µM]	-4%	3%	7%	-7%	-26
COc1ccccc1NCC(=O)N/N=C/c1cccnc1	-4%	-21%	?	-7%	-2%	?
COC(=O)c1ccc2c(=O)n(-c3ccc(OC)cc3)c(=S)[nH]c2c1	-12%	/	?	0%	4%	/
O=C(O)CCC[C@H](O)\C=C/C=C/C=C/[C@H](O)C/C=C\CCCCCO	-4%	0%	-14%	/	14%	/
CCC(=O)Nc1nc(=S)ss1	5%	10µM*	2µM*	2%	-3%	?
SMILES	HTT ATP protect	HPGD inh	ALDH1A1 block	HttQ103 aggreg	CBFb RUNX1 block	PNC assembly inh
Fc1ccc(-c2cc(C(F)(F)F)n3ncnc3n2)cc1	5%	/	?	16%	-4%	/
N#CC(=C(\N)Sc1ccccc1N)/C(C#N)=C(/N)Sc1ccccc1N	/	8.9µM*	/	/	?	/
Cc1cc(NS(=O)(=O)c2ccc(Nc3nc(-c4ccc(O)cc4)cs3)cc2)no1	28%[10 µM]	20µM*	?	-2%	1%	?
C[N+](C)([O-])Cc1cc(-c2ccccc2)ccc1O	14%[10 µM]	-11%	-9%[13.5 µM]	/	/	/
CC(C)CN(C[C@@H](O)[C@H](Cc1ccccc1)NC(=O)O[C@H]1CO[C@H]2OCC[C@H]21)S(=O)(=O)c1ccc(N)cc1	-14%	/	/	8%	/	/
COc1ccc2nc(SCC(=O)Nc3ccc4c(c3)CCC4)[nH]c2c1	-7%[10 µM]	-10%	11µM*	-1%	-10%	8
Cc1cc2oc(=O)cc(-c3ccccc3)c2c(C)c1-c1cccc(N)c1	/	-13%	25µM*	/	?	/
Cc1cc2n(n1)SC(Nc1cccc3ccccc13)N2 (configuration not stated)	15%[1.9 µM]	-21%	13µM*	-13%	-11%	-18
COc1ccc(NC(=O)c2cccc(Oc3ccc([N+](=O)[O-])cc3Cl)c2)cc1	-4%[10 µM]	-4%	?	2%	-2%	-2
CCCCCCCC#Cc1ccccc1/C=N/S(=O)c1ccc(C)cc1 (configuration not stated)	21%[10 µM]	13µM*	20µM*!	10%	5%[13.1 µM]	12
